Data published in PubChem BioAssay (NCI).
Compounds without any hit were thinned out: in the full panel of roughly 79,000, 15% have a hit. Activity calls are given as the source filed them. No stated cut-off is given here; in the data, active means growth inhibition above about 70%; inactive means the rest.

Legend:
[1] = NCI Yeast Anticancer Drug Screen. Data for the rad50 strain (AID 155);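 further: 0% = growth of vehicle-only cultures of the same strain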; conditions: S. cerevisiae rad50 strain growth inhibition; at 50.0 µM; active compounds read high
Summary of the method: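 A DNA repair-deficient yeast mutant serves as the test organism; compound-induced growth inhibition is calculated against vehicle-treated cells.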

[2] = NCI Yeast Anticancer Drug Screen. Data for the mec2-1 strain (AID 157); conditions: S. cerevisiae mec2-1 strain, at 50.0 µM, active compounds read high
Summary of the method: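 mec2-1 yeast strain, carrying an alteration in DNA damage repair or cell cycle control, was exposed to compounds; growth inhibition was measured relative to vehicle-treated controls.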

[3] = NCI Yeast Anticancer Drug Screen. Data for the sgs1 mgt1 strain (AID 161);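 further: 0% = growth of cultures given vehicle only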; conditions: S. cerevisiae sgs1 mgt1 strain, at 50.0 µM, active compounds read high
Summary of the method: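 Percent growth inhibition was derived by comparing compound-exposed mutant yeast with vehicle-exposed cultures. The strain carries alterations in DNA damage repair.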

[4] = NCI Yeast Anticancer Drug Screen. Data for the cln2 rad14 strain (AID 165);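 further: 0% = growth equal to vehicle treated cultures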; conditions: S. cerevisiae cln2 rad14 strain, at 50.0 µM, active compounds read high
Summary of the method: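 Yeast carrying cln2 and rad14 alterations (cell cycle control and DNA damage repair) were exposed to compounds. Growth inhibition was measured against vehicle-treated controls.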

[5] = NCI Yeast Anticancer Drug Screen. Data for the bub3 strain (AID 167); conditions: S. cerevisiae bub3 mutant strain, at 50.0 µM, active compounds read high
Summary of the method: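 Inhibition values come from growth of compound-treated mutant yeast normalised to vehicle-treated controls.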

[6] = NCI Yeast Anticancer Drug Screen. Data for the mlh1 rad18 strain (AID 175); conditions: S. cerevisiae mlh1 rad18 strain growth inhibition; at 50.0 µM; active compounds read high
Summary of the method: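 Growth inhibition of the yeast strain was measured after compound exposure and expressed relative to vehicle-treated controls. The strain carries defined defects in DNA damage repair.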

Measured: growth inhibition

Cc1cnoc1/N=C1\C=C(Nc2oncc2C)C(=O)c2ccccc21
inactive: [1] -14.7% | [2] -6.55% | [3] -31.9% | [4] 2.9% | [5] -17.3% | [6] -8.85%

C=CCOC(=O)NCC(=O)NC(C)C(N)=O (configuration not stated)
inactive: [1] -22.7% | [2] -14.2% | [3] -19.1% | [4] 2.55% | [5] -5.5% | [6] 4.25%

CC[n+]1ccc(-c2ccccc2)o1
inactive: [1] 3.6% | [2] 13.1% | [3] 2.25% | [4] 27.3% | [5] 28.4% | [6] -4.75%

COC(=O)c1cccc(C)c1C(=O)c1ccc(C)cc1C
inactive: [1] 9.65% | [2] 26.6% | [3] 53.1% | [4] -22.5% | [5] 57.8% | [6] 57.2%

COC(=O)c1ccccc1CC1Cc2c(C)ccc(C)c2C1=O (configuration not stated)
inactive: [1] -3.9% | [2] 3.1% | [3] 0.15% | [4] 3.45% | [5] 0.55% | [6] 17.8%

COc1cc2c(c(OC)c1OC)-c1ccc(S(=O)(=O)Cc3ccccc3)c(=O)cc1C(NC(C)=O)CC2 (configuration not stated)
inactive: [1] 34.5% | [2] 16.2% | [3] 9.8% | [4] -2.3% | [5] 1.25% | [6] 21.8%

CC1OC1P(=O)(O)O (configuration not stated)
inactive: [1] 16.6% | [2] -5.9% | [3] -4.55% | [4] 1.7% | [5] -3.3% | [6] -6.55%

O=c1[nH]c2cc(Cl)c([N+](=O)[O-])cc2c2ccc(Cl)cc12
inactive: [1] 3.15% | [2] -7.7% | [3] -1.6% | [4] -10.7% | [5] 3.1% | [6] 8.05%

C1CCN=C(N2CCCCCC2)CC1
inactive: [1] -16.9% | [2] -4.2% | [3] -5.8% | [4] -33% | [5] 13.6% | [6] -6.25%

COc1ccc2c(c1C)OC(C)C2=O (configuration not stated)
inactive: [1] 9.65% | [2] 5.05% | [3] -3.9% | [4] -21.1% | [5] -15.9% | [6] 0.7%

CN(C)CCCN
inactive: [1] -11.3% | [2] -4.4% | [3] 3% | [4] -30.8% | [5] 5.7% | [6] 1.5%

CC(C)/C=N/N(CCOC(=O)Nc1cccc2ccccc12)C(=O)Nc1cccc2ccccc12
inactive: [1] -4.95% | [2] -15.1% | [3] 1.75% | [4] -19.8% | [5] -8.15% | [6] 14.8%

CC(=O)Oc1cc2c(cc1Cc1ccc3c(c1)OCO3)OCO2
inactive: [1] -18.6% | [2] -17.2% | [3] -7% | [4] -6.2% | [5] 15.9% | [6] -14.5%

O=c1oc(Cl)cc2oc(=O)n(-c3ccccc3)c(=O)c12
inactive: [1] 10.8% | [2] 7% | [3] 18.8% | [4] -3.15% | [5] -9.25% | [6] 9.45%

CN(C)c1ccc(/C=C(\NC(=O)c2ccccc2)c2nn(C)c(=O)o2)cc1
inactive: [1] -15.8% | [2] -4.8% | [3] -11.1% | [4] -20.9% | [5] -1.4% | [6] -22.6%

O=C(CCl)OCc1ccc(Cl)cc1
inactive: [1] 4.5% | [2] 2.55% | [3] -3.75% | [4] -27.8% | [5] 1.25% | [6] -9.45%

Cc1ccc(NC(=O)NCCCN2CCOCC2)cc1NC(=O)NCCCN1CCOCC1
inactive: [1] -11.8% | [2] -22.6% | [3] 3.85% | [4] 17.2% | [5] 8.3% | [6] 7.05%

Oc1cc(CN2COc3ccccc32)c(O)cc1CNC1CCCCC1
inactive: [1] -6.65% | [2] -4.95% | [3] -25.6% | [4] 62.5% | [5] -33.7% | [6] -12.3%

N#CC1C2CCC(C2)C1CCCN (configuration not stated)
inactive: [1] 18.4% | [2] -8.75% | [3] 6.55% | [4] -81.9% | [5] -8.05% | [6] -13.8%

C(=C\c1ccc(/C=C/c2ccccc2)nn1)/c1ccccc1
inactive: [1] -5.8% | [2] -3.1% | [3] -1.65% | [4] -21.4% | [5] 0.8% | [6] -2.1%

Cc1nc(N)[nH]c(=O)c1CCCNc1ccc(CCCCCCC2(CCl)OCCO2)cc1
inactive: [1] 12.4% | [2] -0.15% | [3] 1.45% | [4] 2.9% | [5] 17.4% | [6] -9.4%

CCCCNC(=O)NC/C(Br)=C/Br
inactive: [1] 1.75% | [2] 5.15% | [3] 1.4% | [4] -3.75% | [5] 1.85% | [6] -5.2%

O=C(Oc1ccccc1)Oc1c(Cl)cc([N+](=O)[O-])cc1[N+](=O)[O-]
inactive: [1] 25% | [2] 1.4% | [3] 5.25% | [4] 10.9% | [5] 0.45% | [6] 15.5%

O=C(Nc1ccc(Cl)cc1)P(=O)(O)c1ccccc1
inactive: [1] -11.8% | [2] -0.95% | [3] -23.1% | [4] -26.8% | [5] -16.8% | [6] 18.1%

CCOC(CCNCC(OCC)OCC)OCC
inactive: [1] -46.5% | [2] -56.2% | [3] -29.4% | [4] -11.1% | [5] -4.8% | [6] -22.4%

CC1=CC(=O)/C(=C/n2c(=S)sc3ccccc32)C(=O)O1
inactive: [1] -27.4% | [2] 7.1% | [3] 27.9% | [4] 23% | [5] -29.9% | [6] 14.6%

CC[N+](C)(CC)CCNc1cc2c(c3c(=O)c4ccccc4sc13)CCCC2
active: [1] 99.2% | [2] 99.7% | [3] 99.1% | [4] 99.2% | [5] 99% | [6] 99%

CN(c1ccccc1)c1nc(Cl)c(Cl)c(Cl)n1
inactive: [1] -0.2% | [2] -11.5% | [3] 6.55% | [4] -39.9% | [5] 2.45% | [6] -3.5%

CCCCCOC(=O)c1cccnc1
inactive: [1] -8.75% | [2] -16.1% | [3] -15% | [4] -0.2% | [5] 0.7% | [6] -1.5%

C=CCCCCCCCCC(N)=O
inactive: [1] -12.6% | [2] -8.4% | [3] 4.15% | [4] -1.8% | [5] 13.2% | [6] -14.6%

C=CCNC(=O)NCCCCC(NC(C)=O)C(=O)NCc1ccccc1 (configuration not stated)
inactive: [1] -25.4% | [2] -18.4% | [3] -13.6% | [4] 2.35% | [5] -16.8% | [6] -10%

COc1ccc(COC(=O)NC2CCCCC2)cc1OC
inactive: [1] 2.5% | [2] 19.9% | [3] 25.1% | [4] -9.95% | [5] 37% | [6] 45.9%

CC(C)=CCC/C(C)=C/C=O
inactive: [1] 9.1% | [2] 2.95% | [3] 5.1% | [4] 9.6% | [5] 7.95% | [6] 8.4%

CC(=O)OC(Cn1cncn1)(Cn1cncn1)c1ccc(Cl)cc1Cl
inactive: [1] 43.6% | [2] 32.5% | [3] 58.3% | [4] 46.8% | [5] 39.8% | [6] 56.7%

Cc1ccc(NC(=O)Oc2cc(C)c(Cl)cc2C(C)C)cc1
inactive: [1] -3.9% | [2] 54.2% | [3] 43% | [4] -28.2% | [5] 51.4% | [6] 65%

COc1ccc(CCN2CCc3c(C)c(C#N)c4nc5ccccc5n4c32)cc1OC
inactive: [1] 5.75% | [2] 26% | [3] 28.5% | [4] 12.1% | [5] 52.4% | [6] 34.5%

S=c1[nH]c(=S)c2nnn(-c3ccccc3)c2[nH]1
inactive: [1] -47% | [2] -38% | [3] -31.5% | [4] -25.9% | [5] -47.9% | [6] -34%

COC(=O)CNN
inactive: [1] -6.05% | [2] -19.4% | [3] -14.8% | [4] -25.1% | [5] -7.25% | [6] 7.9%

CSc1nc2ncnc(N(C)C)c2[nH]1
inactive: [1] 1.1% | [2] -11.8% | [3] -8.5% | [4] 2.45% | [5] -7.4% | [6] -16.5%

CC(C)CCC(C)(C)O
inactive: [1] 45.9% | [2] 1.8% | [3] 16.1% | [4] -20.7% | [5] 9.95% | [6] 34.2%

Cc1cccc(C(=O)OCc2ccccc2CN2CCCCC2)c1
inactive: [1] -5.15% | [2] -9.75% | [3] -12.9% | [4] -21.6% | [5] 2.85% | [6] -3.6%

C(=N\c1oc(-c2ccccc2)c(-c2ccccc2)c1-c1ccccc1)/c1ccccc1
inactive: [1] 14.4% | [2] -5.15% | [3] -4.85% | [4] 14.3% | [5] 4.2% | [6] 6.2%
